# Data as given in the supplement of paper PMC10011410.
# ± gives the standard deviation of the averaged measurements.
# Tested on: AmpC beta-lactamase (E. coli)
# Assay: AmpC inhibition relative to DMSO; higher = more inhibition
# Description: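 Aggregation counter-screen: inhibition of E. coli AmpC beta-lactamase (5 nM, nitrocefin substrate, 50 mM sodium phosphate pH 7.0, RT, 5 min) by KAT inhibitors at 4, 11, 33 and 100 uM, with or without 0.01% Triton X-100. Percent inhibition is relative to DMSO controls. Four technical replicates.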
# [1] = 4 µM, detergent: 0.01% Triton X-100
# [2] = 11 µM, detergent: 0.01% Triton X-100
# [3] = 33 µM, detergent: 0.01% Triton X-100
# [4] = 100 µM, detergent: 0.01% Triton X-100
# [5] = 100 µM, detergent: no detergent
Compound,AmpC inhibition [1] [%],"AmpC inhibition (4 µM, detergent: no detergent) [%]",AmpC inhibition [2] [%],"AmpC inhibition (11 µM, detergent: no detergent) [%]",AmpC inhibition [3] [%],"AmpC inhibition (33 µM, detergent: no detergent) [%]",AmpC inhibition [4] [%],AmpC inhibition [5] [%]
CC1=NN(c2ccc(C(=O)O)cc2)C(=O)/C1=C\c1ccc(-c2cc(C)c(C)cc2[N+](=O)[O-])o1,1.81 ± 2.9,-0.0252 ± 5.8,8.78 ± 2.2,-41.4 ± 11,5.34 ± 3.4,-43.6 ± 23,5.65 ± 3.5,4.46 ± 2.3
CC(Cc1ccc(O)c(O)c1)C(C)Cc1ccc(O)c(O)c1 (stereo not given),0.262 ± 1.6,2.98 ± 9.9,-1.09 ± 14,23.2 ± 4,1.16 ± 12,47.4 ± 7.5,-4.88 ± 5.5,86 ± 2.8
O=C1C(Cl)=C(NCCN2CCOCC2)C(=O)c2ncccc21,8.96 ± 3,0.538 ± 7,5.66 ± 0.9,0.224 ± 2.9,5.99 ± 7.4,-1.42 ± 2.1,6.05 ± 2,-4.13 ± 5.6
CCCC1(c2ccccc2)NC(=O)N(CC(=O)N(C)Cc2c(F)cccc2Cl)C1=O (stereo not given),14.2 ± 2.9,-1.7 ± 2,7.15 ± 9.5,11.6 ± 7.8,6.15 ± 7.3,5.75 ± 6.8,6.78 ± 1.8,3.79 ± 0.91
ClC1=CC=C(C2=CSC(N/N=C3CCCC/3)=N2)C=C1,5.11 ± 3.4,11.8 ± 4.8,4.35 ± 2.1,6.62 ± 2.3,1.83 ± 7,14.2 ± 9,7.09 ± 4.1,1.99 ± 3.6
